High-throughput results (PubChem BioAssay)
Compounds with a hit are over-represented: about 19% of the library has one in this group of screens.
HT1080 IDH1KD tx: toxicity to HT-1080 IDH1 knockdown cells (counter line). HT-1080 IDH1 knockdown viability, ATP luminescence, 48 h. AID 686971. Potency, µM (doses to about 46.1 µM), actives largely listed as cytotoxic. 360,000 tested, 2% active
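Viability of IDH1-knockdown HT-1080 fibrosarcoma cells was assessed by CellTiter-Glo after 48 h at 37 °C with titrated compound; concentration-effect curves were classified by fit quality and response size.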
TDP1 cell CPT: growth inhibition of DT40 Tdp1-/-;hTDP1 cells with camptothecin (screen for TDP1 inhibitors); 420,000 tested, 12% active; Potency, µM (top dose mostly 46.2 µM), hits mostly inhibitors; chicken DT40 Tdp1-/-;hTDP1 cells + 20 nM CPT, ATP luminescence, 48 h; AID 686979; also: nearly all actives have a fitted effect of over 55% in size
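Cell growth measured by CellTiter-Glo luminescence after a minimum 48 h, 37 C compound exposure with 20 nM CPT in Tdp1-knockout DT40 cells stably expressing hTDP1, seeded 400/well; qHTS titration format.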
HT1080-NT tox: kills 2HG-producing HT-1080-NT fibrosarcoma cells | 360,000 tested, 1.6% active | Potency, µM (highest dose often 46.1 µM), actives largely listed as cytotoxic | HT-1080-NT fibrosarcoma viability, CellTiter-Glo ATP luminescence, 48 h;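 also: NT is the 2HG producing partner of a matched IDH1 knockdown line; nearly all actives have a fitted effect of over 55% in size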
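Toxicity toward the 2HG-producing NT line was scored as %Activity, normalised to DMSO and no-cell wells, from CellTiter-Glo luminescence after 48 hours' treatment.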
TDP1 cell noCPT: qHTS for Inhibitors of human tyrosyl-DNA phosphodiesterase 1 (TDP1): qHTS in cells in absence of CPT; DT40 Tdp1-/- hTDP1 cells, no CPT, ATP luminescence, 48 h; Potency, µM (series often up to 46.2 µM), most hits filed as inhibitors; 420,000 tested, 15% active; also: nearly all actives have a fitted effect of over 55% in size
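Compound effects on proliferation are scored in DT40 Tdp1-/-;hTDP1 cells in the absence of CPT. ATP levels (CellTiter-Glo luminescence) are recorded after a ≥48 hr, 37 °C incubation.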
IL-1B inflam inh: inhibitors of inflammasome signaling (IL-1 beta secretion). THP-1 LPS/ATP IL-1B secretion, AlphaLISA, 16 h; hits give low values. activity change, % at 57.5 µM. 360,000 tested, 4.7% active. AID 743279; in the data active = activity change below about -50%; inconclusive = mostly about -30% to -49%
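Secreted IL-1B measured by AlphaLISA bead assay after 16 h compound exposure of THP-1 cells; compounds (final up to 57.5 uM) added 1 h before LPS (250 ng/mL) and ATP (1.25 mM) stimulation; lower signal means less secretion.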
A number is an active result; . = inactive; ? = inconclusive; / = not tested or not shown; [ ] = dose if it differs, or a comment. Unless noted, calls follow the shape of the dose curve; as a rule, active = well fitted curve in the direction sought with a large enough effect; inconclusive = small, poorly fitted or top-dose-only effect, or another doubt; inactive = no such curve, though single readings can be large; an effect the other way counts as inactive or inconclusive.

SMILES	HT1080 IDH1KD tx	TDP1 cell CPT	HT1080-NT tox	TDP1 cell noCPT	IL-1B inflam inh
Cc1c(C(=O)Oc2cccc3cccnc23)cccc1[N+](=O)[O-]	?	?	?	?	-65.8
CCCn1c(NC(=O)C2COc3ccccc3O2)nc2ccccc21 (centres undefined)	.	18µM	.	18µM	.
CC(C)(C)NC(=O)C(OC(=O)c1cccs1)c1ccc(C#N)cc1 (centres undefined)	.	.	.	.	.
COc1ccc2[nH]cc(CCNC(=O)COc3ccc4ccc(=O)oc4c3)c2c1	.	?	.	21µM	.
COC(=O)N1c2ccccc2CCc2ccccc21	?	21µM	?	16µM	.
COc1cccc(CN2C(=NC(=O)CCC3CCCC3)SC3CS(=O)(=O)CC32)c1 (centres undefined)	.	?	.	.	.
Cc1ccc(NC(=O)Nc2nnc(SCC(=O)Nc3ccc(F)cc3F)s2)cc1	/	.	/	.	/
COc1ccccc1NS(=O)(=O)c1cccc(C(=O)N/N=C/c2ccc([N+](=O)[O-])o2)c1	?	3.66µM	?	2.91µM	-91.7
C=C(C)c1cccc(C(C)(C)NC(=O)Nn2cnnc2)c1	.[9.24 µM]	.	.	0.82µM	.
CCCCCC(=O)NNC(=O)c1c(O)c2ccccc2n(CC)c1=O	.	?	.	?	.
Cc1cn2c(=O)c(S(=O)(=O)NCc3ccccc3Cl)c(C)nc2s1	/	.	/	.	/
COc1ccccc1CNc1nc2ccccc2c2nc(-c3cccc(C)c3)nn12	/	.	/	.	/
O=C(c1ccccn1)N(Cc1cccs1)C1(C(=O)NC2CCCCC2)CCCCC1	.	.	.	?	.
O=C(NCCc1ccc(Cl)cc1)c1ccc(CS(=O)(=O)c2ccc(Cl)cc2)o1	/	16µM	/	?	/
COc1ccccc1CN1CCC(CNC(=O)c2cnn(-c3ccc(Cl)cc3)c2C2CCN(C(=O)OC(C)(C)C)CC2)CC1	/	3.7µM	/	5.2µM	/
COc1ccccc1N(CC(=O)Nc1ccc(S(=O)(=O)N2CCCCC2)cc1)S(C)(=O)=O	.	?	.	18µM	.
CCCCCCCCCC1(CC(=O)OCC)SCCN1C(N)=O (centres undefined)	.	?	.	14.6µM	.
COc1ccccc1-c1ccc(SCc2ccc(C)cc2)nn1	.	?	.	15µM	.
Cc1nn(C)cc1C(=O)Nc1cc(Oc2ccc(Cl)cc2)cc([N+](=O)[O-])c1	.	?	.	?	.
O=C1CS/C(=C\[N+](=O)[O-])N1c1ccccc1	.	?	.	?	.
O=S(=O)(Nc1ccccc1N1CCCC1)c1ccccc1C(F)(F)F	.	21µM	.	21µM	.
O=C(c1ccccc1)N(CCCl)C(=O)N(CCCl)C(=O)c1ccccc1	.	?	.	?	.
COc1ccc(NC(=O)Cn2c(=O)n(Cc3ccccc3)c(=O)c3sc4ccccc4c32)cc1	/	.	/	13µM	/
Cc1ccc(C)c(NC(=S)NC(NC(=O)Cc2cccc3ccccc23)C(Cl)(Cl)Cl)c1 (centres undefined)	?	8.2µM	.	6.51µM	?
CC(C)n1nccc1N(Cc1ccc(Cl)cc1)S(=O)(=O)c1ccccc1	.	.	.	?	-70.8
SMILES	HT1080 IDH1KD tx	TDP1 cell CPT	HT1080-NT tox	TDP1 cell noCPT	IL-1B inflam inh
Cc1ccc(C)c(N2CCN(C(=O)Cn3cnc4onc(-c5ccc(F)cc5)c4c3=O)CC2)c1	/	23µM	/	?	/
CN(C)c1nc(Cl)nc(NCCOc2ccccc2)n1	.	.	.	.	.
CC(C)(C)OC(=O)N1CCC(c2c(C(=O)NCCN3CCC(Cc4ccccc4)CC3)cnn2-c2cccc(Cl)c2)CC1	/	5.8µM	/	3.7µM	/
O=C(Nc1ccc(O)cc1C(=O)O)c1cccs1	.	.	.	.	.
CCC[C@@H]1C[C@@H](C(=O)N[C@@H]([C@H]2O[C@H](SC)[C@H](OP(=O)(O)O)[C@@H](O)[C@H]2O)[C@H](C)Cl)N(C)C1	/	.	/	.	/
S=C(NCc1ccncc1)Nc1ccc(Cl)c(Cl)c1	?	?	.	?	-60.7
CCOC(=O)c1c(C)c(C(=O)N2CCN(c3ccccc3)CC2)c(C)n1C	.	.	.	.	-69.3
NC[C@H](O)c1ccc(O)c(O)c1	.	?	.	?	.
C=CCn1c(O)c(C2=c3ccccc3=NC2=O)c2ccccc21	20.6µM	?	23.1µM	4.11µM	.
Cn1cc(C(=O)NCc2ccc(F)cc2)c(=O)c2cc(S(=O)(=O)N3CCCCC3)ccc21	.	23µM	.	16µM	?
CCc1cc2c(=O)[nH]c(CC(N)=O)nc2s1	.	.	.	.	-65.8
Cc1ccc(S(=O)(=O)N2CCN(Cc3nnc(-c4c(-c5ccccc5)noc4C)o3)CC2)cc1	.	15µM	.	15µM	.
COc1ccc(N=CC2=C(O)c3ccccc3C2=O)c(OC)c1	.	?	?	18µM	.
O=C(Nc1ccccc1)c1ccc2ccccc2n1	.	?	.	.	.
CN(C)c1ccc(/C=N/Nc2nncc3ccccc23)cc1	.	?	.	13µM	.
CCCCN=C(Nc1ccc(Cl)cc1)c1cccnc1	.	.	.	.	.
COc1ccc(C(c2c(NC(C)=O)sc3c2CCCC3)N2CCN(CCO)CC2)cc1OC (centres undefined)	.	.	.	.	.
Cc1ccc(C2CCN(C(=S)Nc3cccc(C)c3)C2)cc1 (centres undefined)	.	?	.	18µM	.
O=C(CSc1ccc(F)cc1)Nc1ccccc1Br	.	.	?	.	.
Cc1ccccc1-c1nc(CN2CCC(C(=O)NCCC3=CCCCC3)CC2)c(C)o1	.	18µM	.	18µM	-61
CCOc1ccc(CNS(=O)(=O)c2ccc3[nH]c4c(c3c2)CCCC4)cc1OC	/	?	/	23µM	/
CCOC(=O)c1nnn(CC(=O)Nc2cc(C)cc(C)c2)c1C(=O)OCC	/	.	/	?	/
CCN1CCN(CC(=O)Nc2cc(C(F)(F)F)ccc2OCCOC)CC1	.	.	.	.	.
COC(=O)c1cnn(-c2ccc(C)c(C)c2)c1-n1cccc1	.	?	.	?	.
COCCn1c(=O)c(-c2cn(C)c3ccccc23)nc2cnc(Oc3ccc(OC)cc3)nc21	/	.	/	.	/
SMILES	HT1080 IDH1KD tx	TDP1 cell CPT	HT1080-NT tox	TDP1 cell noCPT	IL-1B inflam inh
Cc1ccc(-n2nc(C)c3c(C)cc(=O)n(CC(=O)Nc4cccc(C)c4C)c32)cc1	/	.	/	1.2µM	/
CC(C)(C)NC(=O)COC(=O)c1ccccc1Oc1ccccc1	.	.	.	.	.
S=C(NCc1ccncc1)Nc1cc(Cl)cc(Cl)c1	?	?	.	.	-54.2
CCc1ccc(NC(=O)Cn2cnc3sc(C)c(S(=O)(=O)N4CCN(c5ccccc5OC)CC4)c3c2=O)cc1	/	?	/	16µM	/
COc1ccc(C(=O)NCC(c2cccnc2)N2CCc3ccccc32)cc1 (centres undefined)	/	9.2µM	/	?	/
COc1ccccc1S(=O)(=O)CC(O)COc1ccc(F)cc1Cl (centres undefined)	.	.	.	.	-61.5
CCOc1ccc(NC(=O)c2nc3nc(C)cc(C(F)F)n3n2)cc1	/	.	/	.	/
